Several values for one entry are separate records, joined by “and”; a condition that tells them apart may be missing. Identical values can stand only once. Results filed as inconclusive are left out. The source holds several records for some structures; these can differ, active in one and inactive in another. Activity calls are given as the source filed them. Unless noted, calls come from the whole dose curve; as a rule, active = well fitted curve in the direction sought with a large enough effect in the repeat runs; inconclusive = weak or mixed curves; inactive = no such curve, though single readings can be large; an effect the other way counts as inactive or inconclusive.
Experiments:
[1] = qHTS assay for small molecules that induce genotoxicity in human embryonic kidney cells expressing luciferase-tagged ATAD5 (AID 651632); note: nearly all actives have a fitted effect of over 15% in size
How it was run: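 Luminescent reporter readout, HEK293T ATAD5-luc line: 16 hr drug exposure (37C, 5% CO2) followed by Amplite, 30 min RT.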

[2] = qHTS assay for small molecules that induce genotoxicity in human embryonic kidney cells expressing luciferase-tagged ATAD5 - cell viability (AID 651634; calls by dose curve; note: nearly all actives have a fitted effect of over 25% in size; note: potency is the fitted concentration of half-maximal effect)
How it was run: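 Viability read: CellTiter-Fluor fluorescence, 30 min at 37C. Cells: HEK293T, luciferase-tagged ATAD5. Exposure: 15.5 hr, 37C, 5% CO2, compound or DMSO vehicle.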

[3] = qHTS assay for small molecule disruptors of the mitochondrial membrane potential (AID 720635); note: potency is the fitted concentration of half-maximal effect
How it was run: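 Mitochondrial membrane potential tracked with Mito-MPS dye, red aggregates (ex 540/em 590 nm) against green monomers (ex 490/em 535 nm). Compound treatment 1 hr at 37C, dye 30 min in HepG2.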

[4] = qHTS assay to test for compound auto fluorescence at 590 nm (red) in HepG2 cells (AID 720674)
How it was run: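 Red autofluorescence (Ex/Em 540/590 nm, Rose Bengal sodium equivalents) was measured in HepG2 cells, 2,000 per well in MEM plus 10% FBS, plated overnight at 37 C. Readings were taken 1 hr after adding 23 nL compound or DMSO, at 37 C and 5% CO2.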

[5] = qHTS assay to test for compound auto fluorescence at 535 nm (green) in HepG2 cells (AID 720675)
[6] = qHTS assay to test for compound auto fluorescence at 460 nm (blue) in HEK293 cells (AID 720678)
How it was run: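 Triamterene serves as the blue fluorophore standard. Compound signal at 405/460 nm is read in HEK293 wells (2,000 cells, 10% dialyzed FBS) after overnight treatment at 37C.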

[7] = qHTS assay to test for compound auto fluorescence at 590 nm (red) in HEK293 cells (AID 720679)
How it was run: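 We plated HEK293 cells in 10% dialyzed FBS medium, let them adhere for 4-5 hr, then added 23 nL compound. Overnight at 37C and 5% CO2 preceded fluorescence measurement at 540/590nm.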

[8] = qHTS assay for small molecule agonists of the p53 signaling pathway - cell viability (AID 651633; calls by dose curve; note: nearly all actives have a fitted effect of over 30% in size; note: potency is the fitted concentration of half-maximal effect)
How it was run: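 Viability counter-read: CellTiter-Glo luminescence (30 min, room temperature) in the same p53RE-bla plates. These plates had been exposed to compounds for 16 h at 37 C.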

[9] = qHTS assay for small molecule disruptors of the mitochondrial membrane potential - cell viability (AID 720634; calls by dose curve; note: nearly all actives have a fitted effect of over 20% in size; note: potency is the fitted concentration of half-maximal effect)
How it was run: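 HepG2, 1 hr compound, 37 C. ATP luminescence via CellTiter-Glo, 30 min RT, same well as m-MPI.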
% is set by controls: 0 for no effect and ±100 for the full control effect.

CCOP(=S)(OCC)OC(Cl)C(Cl)(Cl)Cl (centres undefined)
active: Potency [3] 61.1 µM
inactive: Potency [1] | Potency [2] | outcome [4] | outcome [5] | Potency [6] | outcome [7]

CCCCCCCCCCCCCCCCCCn1cc[n+](C)c1
active: Potency [3] 9.63 µM
inactive: Potency [1] | Potency [2] | outcome [4] | outcome [5] | Potency [6] | outcome [7]

CN(C)c1ccc(N=Nc2ccccc2)cc1
inactive: Potency [8] | outcome [4] | outcome [5] | Potency [6] | outcome [7]
active: Potency [2] 68.7 µM | Potency [9] 48.6 µM

O=[N+]([O-])O.O=[N+]([O-])O.[Cd]
active: Potency [2] 1.22 µM
inactive: outcome [4] | outcome [5] | Potency [6] | outcome [7]

Oc1c(Cl)c(Cl)cc(Cl)c1Cl
inactive: Potency [1] | Potency [9] | outcome [4] | outcome [5] | Potency [6] | outcome [7]
active: Potency [3] 5.3 µM

CC(C)[C@H](C(=O)OC(C#N)c1cccc(Oc2ccccc2)c1)c1ccc(OC(F)F)cc1 (some centres undefined)
active: Potency [3] 17.2 µM
inactive: Potency [1] | Potency [2] | outcome [4] | outcome [5] | Potency [6] | outcome [7]

[Cd+2].[Cl-].[Cl-]
inactive: outcome [4] | outcome [5] | Potency [6] | outcome [7]
active: Potency [2] 1.95 µM and 1.22 µM

CC1(c2ccc(Oc3ccccc3)cc2)OC(=O)N(Nc2ccccc2)C1=O (centres undefined)
inactive: Potency [1] | Potency [2] | outcome [4] | outcome [5] | Potency [6] | outcome [7]
active: Potency [3] 3.88 µM

Clc1ccc(CSC(Cn2ccnc2)c2ccc(Cl)cc2Cl)cc1 (centres undefined)
inactive: Potency [1] | Potency [2] | fluorescence, relative to Rose Bengal [4] -0.0239% [at 18.6 µM] | fluorescence, % of fluorescein control [5] -0.0068% [at 18.6 µM] | fluorescence, % of triamterene [6] -0.071% [at 18.6 µM]

C[C@H]1CC[C@@H]2[C@@H](C)[C@H]3[C@H](C[C@H]4[C@@H]5CC=C6CC(O[C@@H]7O[C@H](CO)[C@H](O)[C@H](O[C@@H]8O[C@H](CO)[C@@H](O)[C@H](O)[C@H]8O)[C@H]7O[C@H]7O[C@@H](C)[C@H](O)[C@@H](O)[C@H]7O)CC[C@]6(C)[C@H]5CC[C@]34C)N2C1 (some centres undefined)
inactive: outcome [4] | outcome [5] | Potency [6] | outcome [7]
active: Potency [2] 26.6 µM and 63.1 µM | Potency [9] 18.8 µM and 70.8 µM | Potency [3] 18.8 µM and 35.5 µM

CC(=O)[O-].CC(=O)[O-].O.O.[Cd+2]
active: Potency [2] 0.214 µM
inactive: outcome [4] | outcome [5] | Potency [6]

N#CCCC(Br)(C#N)CBr (centres undefined)
inactive: outcome [4] | outcome [5] | Potency [6] | outcome [7]
active: Potency [3] 61.1 µM

CC(C)(C)C(O)/C(=C\c1ccc(Cl)cc1Cl)n1cncn1 (centres undefined)
active: Potency [3] 10.4 µM
inactive: Potency [1] | outcome [4] | outcome [5] | Potency [6] | outcome [7]

CCCCCCCCc1ccc(O)cc1
active: Potency [3] 4.89 µM
inactive: Potency [2] | outcome [4] | outcome [5] | Potency [6] | outcome [7]

ClC1=C(Cl)[C@]2(Cl)[C@H]3[C@H]([C@H]4C=C[C@H]3C4)[C@@]1(Cl)C2(Cl)Cl
active: Potency [3] 43.3 µM
inactive: Potency [1] | Potency [2] | outcome [4] | outcome [5] | Potency [6] | outcome [7]

CC(=O)[O-].[Tl+]
inactive: outcome [4] | outcome [5] | Potency [6] | outcome [7]
active: Potency [8] 43.5 µM

CCCSP(=O)(OCC)SCCC
inactive: Potency [2] | Potency [9] | outcome [4] | outcome [5] | Potency [6] | outcome [7]

CCc1nn(C)c(C(=O)NCc2ccc(C(C)(C)C)cc2)c1Cl
inactive: Potency [1] | Potency [2] | outcome [4] | outcome [5] | Potency [6] | outcome [7]
active: Potency [3] 15.4 µM

CN(C)C(=S)S
inactive: Potency [2] | Potency [3] | outcome [4] | outcome [5] | Potency [6] | outcome [7]

C[C@@H]1CC[C@@]2(OC1)O[C@H]1[C@@H](O)[C@H]3[C@@H]4CC[C@H]5C[C@@H](O[C@@H]6O[C@H](CO)[C@H](O[C@@H]7O[C@H](CO)[C@@H](O)[C@H](O[C@@H]8OC[C@@H](O)[C@H](O)[C@H]8O)[C@H]7O[C@@H]7O[C@H](CO)[C@@H](O)[C@H](O[C@@H]8O[C@H](CO)[C@@H](O)[C@H](O)[C@H]8O)[C@H]7O)[C@H](O)[C@H]6O)[C@H](O)C[C@]5(C)[C@H]4CC[C@]3(C)[C@H]1[C@@H]2C
inactive: outcome [4] | outcome [5] | Potency [6] | outcome [7]
active: Potency [8] 23 µM | Potency [2] 64.9 µM | Potency [9] 18.3 µM | Potency [3] 4.59 µM

Clc1ccc(CO/N=C(\Cn2ccnc2)c2ccc(Cl)cc2Cl)c(Cl)c1
inactive: Potency [1] | Potency [9] | outcome [4] | outcome [5] | Potency [6] | outcome [7]

O=C(Nc1ccc2[nH]ccc2c1)c1cc2cc(F)ccc2n1Cc1cccc(F)c1
active: Potency [3] 0.686 µM
inactive: Potency [1] | outcome [4] | outcome [5] | Potency [6]

O=[N+]([O-])c1cc(C(F)(F)F)c(Cl)c([N+](=O)[O-])c1Cl
active: Potency [8] 27.3 µM | Potency [2] 24.3 µM | Potency [9] 15.4 µM | Potency [3] 13.7 µM
inactive: outcome [4] | outcome [5] | Potency [6]

[Hg+2].[I-].[I-]
active: Potency [8] 61.1 µM | Potency [2] 61.1 µM | Potency [3] 17.2 µM
inactive: outcome [4] | outcome [5] | Potency [6]

O=C(O)C1C2CCC(O2)C1C(=O)O (centres undefined)
inactive: Potency [8] | Potency [2] | outcome [4] | outcome [5] | Potency [6] | outcome [7]

C=CC(=O)OCCCCOC(=O)C=C
inactive: Potency [9] | Potency [3] | outcome [4] | outcome [5] | Potency [6] | outcome [7]
active: Potency [2] 54.5 µM

CC(=O)Nc1ccc2c(c1)Cc1ccccc1-2
active: Potency [3] 31.1 µM
inactive: Potency [8] | Potency [2] | Potency [9] | outcome [4] | outcome [5] | Potency [6]

O=C/C(Cl)=C(/Cl)C(=O)O
active: Potency [9] 61.1 µM | Potency [3] 24.3 µM and 38.6 µM
inactive: Potency [8] | Potency [2] | outcome [4] | outcome [5] | Potency [6]

CC(=O)[O-].CC(=O)[O-].[Hg+2]
inactive: outcome [4] | outcome [5] | Potency [6]
active: Potency [2] 54.5 µM

CCCCCCCCCC[N+](C)(C)CCCCCCCCCC
active: Potency [3] 8.41 µM and 24.3 µM
26.6 µM (active) and inactive: Potency [9]
inactive: Potency [1] | outcome [4] | outcome [5] | Potency [6] | outcome [7]

N#C/C=C/C#N
inactive: Potency [8] | Potency [9] | outcome [4] | outcome [5] | Potency [6] | outcome [7]

CCCCN(CCCC)C(=S)[S-].CCCCN(CCCC)C(=S)[S-].[Zn+2]
active: Potency [8] 9.44 µM and 61.1 µM | Potency [3] 27.3 µM
inactive: Potency [9] | outcome [4] | outcome [5] | Potency [6] | outcome [7]

O=c1[nH]c2ccccc2n1CCCN1CCC(n2c(=O)[nH]c3cc(Cl)ccc32)CC1
inactive: Potency [8] | Potency [9] | Potency [3] | outcome [4] | outcome [5] | Potency [6] | outcome [7]

N#CC(Cl)Cl
inactive: Potency [8] | Potency [2] | outcome [4] | outcome [5] | Potency [6]

CN(C)C(=S)[S-].CN(C)C(=S)[S-].[Cu+2]
inactive: Potency [8] | Potency [9] | fluorescence, relative to Rose Bengal [4] 0.166% [at 18.6 µM] | fluorescence, % of fluorescein control [5] -0.0148% [at 18.6 µM] | fluorescence, % of triamterene [6] -0.0228% [at 18.6 µM] | fluorescence, % of fluorescent control [7] 0.0936% [at 18.6 µM]
active: Potency [2] 0.836 µM | Potency [3] 0.592 µM

CN(C)S(=O)(=O)N(SC(F)(Cl)Cl)c1ccccc1
active: Potency [3] 4.86 µM
inactive: Potency [1] | outcome [4] | outcome [5] | Potency [6]

— PubChem BioAssay (Tox21)
